The source of these data is PubChem BioAssay (NCI).

Among the test systems are SK-MEL-2 melanoma; EKVX NSCLC; SN12C renal; UO-31 renal; TK-10 renal; ACHN renal; CAKI-1 renal; A498 renal; CCRF-CEM leukemia; MOLT-4 leukemia; SR leukemia; RPMI-8226 leukemia; OVCAR-8 ovarian; OVCAR-5 ovarian; OVCAR-4 ovarian; SK-OV-3 ovarian; IGROV1 ovarian; OVCAR-3 ovarian; HS 578T breast; NCI/ADR-RES ovarian.
Assay in all cases: NCI-60 one-dose screen, 48 h (100 = growth as untreated, 0 = no growth, -100 = all killed)
Conditions in all cases: 10 µM unless noted

The structures appear in SMILES notation. The panel holds about 83,000 compounds, 20% with a hit somewhere; the sample as a whole holds those more often.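 Negative percent growth values reflect cell death: -40 means 40% of the cells present at the start died, and -100 means all died.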 A number with no mark means an inactive call. Activity calls are given as the source filed them. The calls were made as follows: active = growth percent below 10; inactive = the rest.

For `CCCCCCCCOC(=O)C(C)OC(=O)OCCOCCOC(=O)OC(C)C(=O)OCCCCCCCC` (stereo not given), the growth in the test with SK-MEL-2 melanoma was 110%; in the test with EKVX NSCLC, 94%; in the test on SN12C renal, 99.3%; with UO-31 renal it was 87.5%; in the test with TK-10 renal, 115%; in the test on ACHN renal it was 98.8%. Moreover, the growth in the test on CAKI-1 renal is 95.8%; with A498 renal, 119%; with CCRF-CEM leukemia it was 102%; in the test on MOLT-4 leukemia it was 108%; in the test with SR leukemia it was 104%; with RPMI-8226 leukemia it was 98.7%. The growth is 105% in the test with OVCAR-8 ovarian; 81.8% with OVCAR-5 ovarian; 117% in the test on OVCAR-4 ovarian; 103% in the test with SK-OV-3 ovarian; 104% with IGROV1 ovarian; 98.6% in the test on OVCAR-3 ovarian. The values for the growth with HS 578T breast and in the test on NCI/ADR-RES ovarian were 102% and 101%, respectively.

Regarding `Cc1nc(N)nc2c1CCC(Nc1ccccc1)S2` (stereo not given), the growth in the test on SK-MEL-2 melanoma was 102%; in the test with EKVX NSCLC it was 103%; with SN12C renal, 101%; in the test on UO-31 renal, 79.2%; in the test with TK-10 renal it was 105%; in the test on ACHN renal it was 102%. The growth in the test on CAKI-1 renal is 94%; in the test on A498 renal, 97%; with CCRF-CEM leukemia, 90.9%; with MOLT-4 leukemia, 90.2%; with SR leukemia, 59.2%; in the test on RPMI-8226 leukemia it was 113%. The growth is 103% with OVCAR-8 ovarian; 100% in the test with OVCAR-5 ovarian; 114% in the test with OVCAR-4 ovarian; 109% in the test on SK-OV-3 ovarian; 111% in the test with IGROV1 ovarian; 108% in the test on OVCAR-3 ovarian. The growth was 103% with HS 578T breast and 104% in the test on NCI/ADR-RES ovarian.

On to `CC(C)CCSc1nc(Nc2ccccc2)c(C#N)c(-c2ccc(F)cc2)n1`, for which the growth in the test with SK-MEL-2 melanoma was 90.6%; with EKVX NSCLC it was 65.1%; in the test on SN12C renal it was 38.9%; in the test on UO-31 renal it was 30%; with TK-10 renal it was 20.6%; with ACHN renal, 13.4%. In addition, the growth with CAKI-1 renal was 55.5%; with A498 renal, 40%; with CCRF-CEM leukemia, 49.3%; in the test on MOLT-4 leukemia, 51.5%; in the test on SR leukemia, 37.4%; in the test with RPMI-8226 leukemia it was 50%. The growth in the test with OVCAR-8 ovarian is 42.2%; in the test on OVCAR-5 ovarian, 83.8%; in the test on OVCAR-4 ovarian, -18% (active); with SK-OV-3 ovarian, 67.2%; in the test on IGROV1 ovarian, 33.5%; in the test with OVCAR-3 ovarian, 28.8%. For the same compound, the growth in the test with HS 578T breast was 49.5%; in the test with NCI/ADR-RES ovarian it was 56.8%.

With `CCCCCCCOc1cccc(/C=C2\N=C3SCCCN3C2=O)c1`, the growth is 95.5% in the test with SK-MEL-2 melanoma; 92.7% with EKVX NSCLC; 94.1% in the test with SN12C renal; 78.7% in the test with UO-31 renal; 96.2% with TK-10 renal; 96.4% with ACHN renal. In addition, the growth in the test with CAKI-1 renal was 94.4%; in the test on A498 renal, 94.6%; in the test with CCRF-CEM leukemia, 111%; in the test with MOLT-4 leukemia, 100%; in the test on SR leukemia, 105%; with RPMI-8226 leukemia it was 91.7%. Besides, the growth in the test with OVCAR-8 ovarian is 102%; with OVCAR-5 ovarian, 115%; with OVCAR-4 ovarian, 85.6%; with SK-OV-3 ovarian, 107%; in the test with IGROV1 ovarian, 98.7%; in the test on OVCAR-3 ovarian it was 90.6%. Moreover, the values for the growth in the test on HS 578T breast and in the test on NCI/ADR-RES ovarian were 109% and 97%, respectively.

For `COc1cc(C2CC(c3cccc(Nc4ccnc5cc(Cl)ccc45)c3)=NN2C=O)cc(OC)c1OC` (stereo not given), the growth with SK-MEL-2 melanoma is -18.1% (active); in the test with EKVX NSCLC it was 32%; in the test on SN12C renal, 19.7%; in the test with UO-31 renal it was 2.53% (active); in the test on TK-10 renal, 2.13% (active); in the test on ACHN renal it was -6.99% (active). The growth is -31.1% (active) in the test on CAKI-1 renal; -16.4% (active) with A498 renal; 2.72% (active) in the test with CCRF-CEM leukemia; 9.97% (active) in the test with MOLT-4 leukemia; 4.97% (active) in the test on SR leukemia; 21% with RPMI-8226 leukemia. Also, the growth in the test on OVCAR-8 ovarian was 23.2%; with OVCAR-5 ovarian, 41.6%; in the test with OVCAR-4 ovarian, -16.7% (active); in the test with SK-OV-3 ovarian, 0.586% (active); with IGROV1 ovarian, 40.6%; in the test on OVCAR-3 ovarian, -81.2% (active). Also, the growth was -20.1% (active) in the test with HS 578T breast and 5.17% (active) in the test with NCI/ADR-RES ovarian.

Regarding `O=C(Nc1ccc(Cl)cc1)c1cc(-c2ccc(Cl)cc2)c2sc(=O)[nH]c2n1`, the growth was -29.3% (active) with SK-MEL-2 melanoma; 9.13% (active) with EKVX NSCLC; -9.7% (active) with SN12C renal; -5.54% (active) with UO-31 renal; 0.672% (active) in the test with TK-10 renal; 0.731% (active) in the test with ACHN renal. The growth in the test with CAKI-1 renal was 8.17% (active); with A498 renal it was -43.8% (active); with CCRF-CEM leukemia, 5.46% (active); in the test with MOLT-4 leukemia it was -24.2% (active); in the test on SR leukemia, 2% (active); with RPMI-8226 leukemia, -6.18% (active). The growth in the test on OVCAR-8 ovarian was 4.75% (active); with OVCAR-5 ovarian it was 32%; with OVCAR-4 ovarian, 13%; with SK-OV-3 ovarian it was -24.3% (active); with IGROV1 ovarian, 28.1%; with OVCAR-3 ovarian it was 1.82% (active). The growth in the test on HS 578T breast is -14.4% (active); in the test on NCI/ADR-RES ovarian, 5.64% (active).

With `Clc1ccccc1CNc1c2ccccc2nc2ccccc12`, the growth is 55.6% in the test with SK-MEL-2 melanoma; 25.9% in the test on EKVX NSCLC; 27.8% with SN12C renal; 17.5% in the test on UO-31 renal; 42.5% with TK-10 renal; 12.2% with ACHN renal. In addition, the growth was 25.2% in the test on CAKI-1 renal; -5.85% (active) in the test on A498 renal; 10.7% in the test on CCRF-CEM leukemia; 5.14% (active) with MOLT-4 leukemia; 0.495% (active) in the test with SR leukemia; -26.9% (active) in the test with RPMI-8226 leukemia. The growth is 23.8% in the test with OVCAR-8 ovarian; 32.6% with OVCAR-5 ovarian; 13.1% in the test with OVCAR-4 ovarian; 54.9% in the test on SK-OV-3 ovarian; 17.8% in the test on IGROV1 ovarian; 53.6% in the test with OVCAR-3 ovarian. Besides, the growth in the test on HS 578T breast is 50%; in the test with NCI/ADR-RES ovarian, 23.8%.

In the case of `C#C[C@]1(O)CC[C@H]2[C@@H]3CC=C4c5sc(-c6cccc(Br)c6)nc5CC[C@]4(C)[C@H]3CC[C@@]21C`, the growth in the test with SK-MEL-2 melanoma was 98.2%; in the test with EKVX NSCLC, 80.1%; in the test with SN12C renal, 96.3%; in the test on UO-31 renal it was 62.6%; in the test on TK-10 renal, 97.7%; in the test on ACHN renal, 83.3%. Further, the growth is 35% with CAKI-1 renal; 71.7% in the test on A498 renal; 61.4% in the test on CCRF-CEM leukemia; 58% in the test with MOLT-4 leukemia; 45.6% with SR leukemia; 2.09% (active) in the test with RPMI-8226 leukemia. Moreover, the growth in the test on OVCAR-8 ovarian was 98.7%; with OVCAR-5 ovarian, 75.5%; in the test with OVCAR-4 ovarian it was 100%; in the test on SK-OV-3 ovarian, 95.9%; with IGROV1 ovarian it was 102%; with OVCAR-3 ovarian it was 101%. Also, the results for the growth with HS 578T breast and in the test on NCI/ADR-RES ovarian were 69.5% and 91.1%, respectively.
